Measurements reported in PubChem BioAssay (NCI).
Compounds without any hit were thinned out: in the full panel of roughly 79,000, 15% have a hit. The source made the active and inactive calls. Cut-off read from the data, not from the text of the source: active = growth inhibition above about 70%; inactive = the rest.

Assays:
[1] = NCI Yeast Anticancer Drug Screen. Data for the rad50 strain (AID 155);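 note: 0% = growth of vehicle-only cultures of the same strain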; conditions: S. cerevisiae rad50 strain growth inhibition; at 50.0 µM; active compounds read high
Summary of the method: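 Vehicle-treated cultures provide the reference for the growth inhibition reported for compound-exposed, repair-deficient yeast.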

[2] = NCI Yeast Anticancer Drug Screen. Data for the mec2-1 strain (AID 157); conditions: S. cerevisiae mec2-1 strain, at 50.0 µM, active compounds read high
Summary of the method: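 Vehicle-treated cultures served as reference for growth inhibition of compound-exposed mec2-1 yeast.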

[3] = NCI Yeast Anticancer Drug Screen. Data for the sgs1 mgt1 strain (AID 161);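 note: 0% = growth of cultures given vehicle only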; conditions: S. cerevisiae sgs1 mgt1 strain, at 50.0 µM, active compounds read high
Summary of the method: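 Test agents were incubated with a DNA-repair-mutant yeast strain. Growth was then read and compared against vehicle-treated controls.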

[4] = NCI Yeast Anticancer Drug Screen. Data for the cln2 rad14 strain (AID 165);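 note: 0% = growth equal to vehicle treated cultures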; conditions: S. cerevisiae cln2 rad14 strain, at 50.0 µM, active compounds read high
Summary of the method: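 Each compound was tested on cln2 rad14 yeast. Inhibition of growth was calculated against vehicle-exposed controls.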

[5] = NCI Yeast Anticancer Drug Screen. Data for the bub3 strain (AID 167); conditions: S. cerevisiae bub3 mutant strain, at 50.0 µM, active compounds read high
Summary of the method: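 Mutant yeast screening strain plus compound; vehicle-treated cultures serve as the 0% inhibition reference.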

[6] = NCI Yeast Anticancer Drug Screen. Data for the mlh1 rad18 strain (AID 175); conditions: S. cerevisiae mlh1 rad18 strain growth inhibition; at 50.0 µM; active compounds read high
Summary of the method: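 Vehicle-treated cultures served as the reference for growth inhibition in a yeast strain carrying DNA damage repair alterations exposed to each compound.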

Measured: growth inhibition

C1CCC(CCC2CCCC[N-]2)[N-]C1.[I][Co][I] (stereo unspecified)
inactive: [1] 48.3% | [2] 27.9% | [3] 47% | [4] -3% | [5] 33.7% | [6] 43.5%

CC[N+](C)(CC)CCOC(C)=O
inactive: [1] 8.55% | [2] -12.1% | [3] -5.95% | [4] 11.2% | [5] -6.5% | [6] 8.3%

COC1=C(c2ccccc2)P(=O)(Cc2ccccc2)C2CCCC12 (stereo unspecified)
inactive: [1] 4.95% | [2] 21.4% | [3] 35.9% | [4] 7.6% | [5] 21.4% | [6] -17.3%

N#Cc1c[nH]n2ccnc12
inactive: [1] -16.7% | [2] -20.4% | [3] -23.4% | [4] -21.7% | [5] -4.1% | [6] -17.1%

O=C1/C(=C/c2ccccc2)CN(C(=O)/C=C/c2ccccc2)C/C1=C\c1ccccc1
inactive: [1] -23.6% | [2] -19.8% | [3] -52% | [4] -8.15% | [5] -11.6% | [6] -33.2%

CC1=C(C[Si](C)(C)C)CC(CO[Si](C)(C)C(C)(C)C)C2C(=O)N(C(=O)c3ccccc3)C(Cc3ccccc3)C12 (stereo unspecified)
inactive: [1] 21.6% | [2] 5.7% | [3] 2.05% | [4] -4.25% | [5] -3.95% | [6] 23.4%

O=C(O)Cn1ccc(=O)c2ccc([N+](=O)[O-])cc21
inactive: [1] 35.7% | [2] 15.2% | [3] 13.7% | [4] 26.9% | [5] 23.8% | [6] -47.5%

OC1CCCN(Cc2ccccc2)C1 (stereo unspecified)
inactive: [1] 9.3% | [2] -15.7% | [3] 8.55% | [4] 4.5% | [5] 11.3% | [6] 7.35%

Nc1ncc2c(ncn2CC(O)CO)n1 (stereo unspecified)
inactive: [1] -24.6% | [2] -2.5% | [3] -1.55% | [4] 4.65% | [5] -3% | [6] -3.25%

Cn1cnc2c1S(=O)(=O)NCN2
inactive: [1] 10.7% | [2] 3.15% | [3] -8.6% | [4] -3.2% | [5] 19.9% | [6] 6.7%

CCOC(=O)CCC(NC(=O)C(CCC(=O)OCC)NC(=O)C(Cc1ccc([N+](=O)[O-])cc1)NC(C)=O)C(=O)NNC(=O)OC(C)(C)C (stereo unspecified)
inactive: [1] -22.8% | [2] -28.4% | [3] -17% | [4] -3.35% | [5] -23.6% | [6] -7.3%

C=C(Br)CNC(=O)c1ccccc1
inactive: [1] 7.5% | [2] -3.45% | [3] -1.35% | [4] -39.4% | [5] 21.4% | [6] 5.2%

CCCCCCCCCCCCCCCCC(=O)O
inactive: [1] -12.9% | [2] -15.8% | [3] -22.6% | [4] -27.8% | [5] 16.8% | [6] -7.85%

COC(=O)c1ccccc1NC(=O)Nc1ccccc1
inactive: [1] 3.1% | [2] 9.35% | [3] 3.25% | [4] -14.9% | [5] 4.25% | [6] 8.35%

C=C1CCC/C(=N\Nc2ccc([N+](=O)[O-])cc2[N+](=O)[O-])C12CCCC2
inactive: [1] -2.45% | [2] 3.45% | [3] -4.65% | [4] -11.6% | [5] 1.15% | [6] -1.35%

Cc1cccc(Cl)c1N
inactive: [1] -5.55% | [2] -7.95% | [3] 6.9% | [4] 3.15% | [5] -2.4% | [6] -3.15%

Oc1cccc(N=Cc2ccccc2O)c1
inactive: [1] 4.3% | [2] -4.85% | [3] 0.15% | [4] -18.8% | [5] -5.15% | [6] 0.15%

COC(=O)c1c2c(cc3c1CC1(Cc4cc5c(c(C=O)c4C1)CCC5)C3)CCC2 (stereo unspecified)
inactive: [1] -50.6% | [2] -23.4% | [3] 8.25% | [4] 1.55% | [5] 14.4% | [6] 4.8%

C=C1CN=C(Nc2ccc(Cl)cc2)S1
inactive: [1] -11.1% | [2] 18.1% | [3] -14.8% | [4] 17.2% | [5] 11.5% | [6] -13.7%

CC(O)CCNC(c1ccccc1)C(O)c1ccccc1 (stereo unspecified)
inactive: [1] 3% | [2] -6.95% | [3] -2.85% | [4] -7.4% | [5] 14.6% | [6] -0.85%

Cc1cc2ncn(CO)c2cc1C
inactive: [1] -4.5% | [2] -0.2% | [3] 18.8% | [4] -7.4% | [5] 20% | [6] 0.75%

COc1ccc(C(C)=O)c(OC(C)=O)c1OC(C)=O
inactive: [1] 4.05% | [2] 0.95% | [3] 6.25% | [4] 10% | [5] 5.8% | [6] 17.2%

CCOc1ccc(N2C(C#N)c3ccccc3OC2c2ccccc2O)cc1 (stereo unspecified)
inactive: [1] 3.65% | [2] 46.1% | [3] 18.6% | [4] -5.2% | [5] 32.5% | [6] 11.6%

CCOC(C)=N
inactive: [1] 3.1% | [2] -29.4% | [3] 7.3% | [4] -6.85% | [5] -9.7% | [6] 3.35%

NCCN1CCOCC1
inactive: [1] 7.95% | [2] -3% | [3] -11.9% | [4] 3.45% | [5] -5.25% | [6] 7.8%

C/C=C/C1OC(OC)(OC)C1(OC)OC (stereo unspecified)
inactive: [1] 38.8% | [2] 9.85% | [3] 18.9% | [4] 3.25% | [5] 11.3% | [6] 11.6%

S=C(Nc1ccc(N=Nc2ccccc2)cc1)SCc1ccc(Cl)cc1
inactive: [1] 28.4% | [2] 3.6% | [3] 20.6% | [4] 13.1% | [5] -2.75% | [6] 14%

O=C(Nc1nc2ccccc2n1Cc1ccc(Cl)cc1)NC12CC3CC(CC(C3)C1)C2
inactive: [1] 15.8% | [2] -6.45% | [3] 7.2% | [4] -30.6% | [5] 27.5% | [6] -18.6%

CCCCCCCCCCO
inactive: [1] -1.6% | [2] 4.6% | [3] -5.15% | [4] 5.45% | [5] 3.2% | [6] -1.6%

F[B-](F)(F)[NH2+]c1ccc(-c2ccc([NH2+][B-](F)(F)F)c(Cl)c2)cc1Cl
inactive: [1] 35.1% | [2] 8.15% | [3] 42.3% | [4] 38% | [5] 19.9% | [6] 10.7%

C1=NC(c2ccccc2)=CN(C2CCCCC2)C1(c1ccccc1)C1CCCCC1 (stereo unspecified)
active: [1] 97.1% | [2] 96.5% | [3] 97.2% | [4] 94.6% | [5] 95.7% | [6] 96.5%

COc1ccc(/C=N/Nc2nc3ccccc3s2)cc1
inactive: [1] 7.9% | [2] -3.15% | [3] -3.15% | [4] -41.4% | [5] 1% | [6] 25.6%

O=C(Nc1nccs1)c1c(O)nc2sccn2c1=O
inactive: [1] 8.7% | [2] -33% | [3] 18.9% | [4] 22.4% | [5] 14.8% | [6] -12.6%

O=C(O)c1ccc2ncc(-c3ccccc3)nc2c1
inactive: [1] 5.3% | [2] 11.7% | [3] 2.35% | [4] -31.1% | [5] -7.4% | [6] 16.4%

O=C(CN1C(=O)c2ccccc2C1=O)OC1C=CCCC1 (stereo unspecified)
inactive: [1] 12.2% | [2] 0.65% | [3] 1.5% | [4] 18.7% | [5] 9.6% | [6] 10.3%

CC(C)N(C(=S)/N=C1/SC(C)S(=O)(=O)N1C)C(C)C (stereo unspecified)
inactive: [1] -4.95% | [2] 13.6% | [3] -5.95% | [4] -4.5% | [5] -10.8% | [6] 5.45%

CN/N=C(\C(=O)Nc1ccc([N+](=O)[O-])cc1[N+](=O)[O-])C1NC(=O)NC1=O (stereo unspecified)
inactive: [1] 23.8% | [2] 20.1% | [3] 1.95% | [4] 5.05% | [5] 15.9% | [6] -10.9%

CCOC(=O)CN1CCC(C(=O)OCC)CC1
inactive: [1] 7.75% | [2] -27% | [3] 20.6% | [4] 12.9% | [5] -3.05% | [6] 20.8%

Nc1cc(=O)n(-c2ccccc2)[nH]1
inactive: [1] -2.05% | [2] -10.6% | [3] -6.8% | [4] -19.9% | [5] -27.9% | [6] 22%

CC(=O)Nc1ccc(F)c([N+](=O)[O-])c1
inactive: [1] -6.45% | [2] -19.6% | [3] 3.35% | [4] -13.7% | [5] -14.9% | [6] 5.7%

Nc1cccc(Br)n1
inactive: [1] 16.1% | [2] -4.9% | [3] 0.45% | [4] -51.7% | [5] 7.1% | [6] 4.9%
